According to PubChem BioAssay (EPA / NIEHS):
The source made the active and inactive calls. How the source made its calls: active means hit-call score of the fitted dose curve at least 0.9, where 1 is the maximum; inactive means score below 0.9.

Experiment: CCTE_Shafer_MEA_acute_burst_duration_mean: CCTE's Neural Acute Assay for Mean Burst Duration, Shafer Lab (AID 2284014)
Method: CCTE_Shafer_MEA_acute assay is conducted using Axion Biosystems 48 well microelectrode array (MEA) plates and Maestro recording system. Each well of the MEA plate contains a grid of 16 microelectrodes embedded in the culture surface. Electrically active cells, such as neurons, can be cultured over the electrodes, and electrical activity in these cells can be recorded extracellularly. The spontaneous firing of neurons is captured from each electrode on a microsecond timescale providing both temporally and spatially precise data. […] The CCTE_Shafer_MEA_acute assay uses primary cultures of rat cortical neurons. As these cultures mature over time, neural networks develop functional activity and form cohesive networks in which electrical activity can be highly coordinated. Baseline 40-minute recordings are made on days post-plating 13 or 15, followed by a secondary 40-minute recording after chemical exposure.CCTE_Shafer_MEA_acute_burst_duration_mean is a component of the CCTE_Shafer_MEA_acute assay. It measures the average time from the first spike (action potential firing) to the last spike in a single-electrode burst (temporally-clustered group of spikes) during a recording in a microelectrode array (MEA) using Axion Biosystems Maestro 768 channel amplifier with the AxIS adaptive spike detector. The recordings before and after chemical treatment are used to calculate a percent change in the mean burst duration in each well.Data from the assay component CCTE_Shafer_MEA_acute_burst_duration_mean was analyzed into 1 assay endpoint. This assay endpoint, CCTE_Shafer_MEA_acute_burst_duration_mean, was analyzed in the negative analysis fitting direction relative to DMSO as the negative control and baseline of activity. Using a type of functional reporter, gain or loss-of-signal activity can be used to understand electrical activity.
Spontaneous activity in the cortical cultures was recorded using an Axion Biosystems Maestro 768 channel amplifier and Axion Integrated Studios (AxIS) v1.8 (or later) software. The amplifier recorded from all channels simultaneously (gain = 1200 x; sampling rate = 12.5 kHz/channel): raw signals were filtered with a Butterworth band-pass filter (300-5000 Hz), which filters out slower local field potentials leaving only fast potentials, i.e., "spikes", arising from extracellular currents associated with action potentials (Pine 2006; Wheeler and Nam 2011). On-line spike detection of filtered signals was conducted with the AxIS adaptive spike detector, using a threshold of 8x the root mean squared (rms) noise on each channel. Any electrodes with rms noise levels greater than 5 uV were grounded (e.g., no data were recorded). Once grounded, an electrode was grounded for the duration of the experiment. All recordings were conducted at 37 C. Wells were deemed usable if on the day of the exposure >/= 10 electrodes were active (defined as >/= 5 spikes/min). On DIV 13 or 15, a minimum of three wells from one cortical culture preparation were treated with each compound (0.03-40 uM). Prior to recording baseline activity, each mwMEA plate was placed in the Maestro at 37 C and allowed to sit for 20 min while firing rates stabilized. Baseline activity (40 min) was recorded before the addition of each compound. An additional 40 min of spontaneous activity was recorded in the presence of each compound. Changes in network parameters relative to baseline were assessed following compound treatment.

| SMILES | outcome | AC50 |
| --- | --- | --- |
| CC(C)CCCCCCOC(=O)CCCCC(=O)OCCCCCCC(C)C | inactive |  |
| CCCOc1sc(C(=O)N2CCC(c3cc(CN)ccc3F)CC2)c(C)c1Br | inactive |  |
| O=c1c(-c2ccc(O)cc2)coc2cc(O)ccc12 | inactive |  |
| O=C(O)c1ccccc1C(c1ccc(O)cc1)c1ccc(O)cc1 | inactive |  |
| Oc1cc2ccccc2c2ccccc12 | inactive |  |
| CCCCCCCCCCCCc1ccccc1S(=O)(=O)O | inactive |  |
| CCCCCCCCCCCCCCCS(=O)(=O)Oc1ccccc1 | inactive |  |
| CN(C)C=O | inactive |  |
| CCCCCCCCCCCCN1CCCC1=O | inactive |  |
| CN1CCN(c2ccccc2/C=C2\SCCN(c3ccc(Cl)c(Cl)c3)C2=O)CC1 |  | 32 µM (active) |
| CC[C@H](c1ccc(O)cc1)[C@@H](CC)c1ccc(O)cc1 | inactive |  |
| CCc1ccc(CCOc2ccc(CC3SC(=O)NC3=O)cc2)nc1 (stereo unspecified) | inactive |  |
| CC(=O)NC1(c2cccc(F)c2)CCN(CC[C@@]2(c3ccc(Cl)c(Cl)c3)CN(c3ccccc3)C(=O)CO2)CC1 |  | 1.04 µM (active) |
| CCC(=C(c1ccc(O)cc1)c1ccc(OCCN(C)C)cc1)c1ccccc1 |  | 23 µM (active) |
| OCCC(F)(F)C(F)(F)C(F)(F)C(F)(F)C(F)(F)C(F)(F)C(F)(F)C(F)(F)F | inactive |  |
| Cc1cc(CCN2CCN(c3nsc4ccccc34)CC2)cc2c1NC(=O)CC2(C)C |  | 8.81 µM (active) |
| OC1CCC(C2CCCCC2)CC1 (stereo unspecified) | inactive |  |
| CC#C[C@]1(O)CC[C@H]2[C@@H]3CCC4=CC(=O)CCC4=C3[C@@H](c3ccc(N(C)C)cc3)C[C@@]21C | inactive |  |
| CN1CCC[C@H]1c1cccnc1 | inactive |  |
| CC(C)(C)c1cc(C(C)(C)C)c(O)c(C(C)(C)C)c1 | inactive |  |
| NC(=O)N(O)[C@@H]1C=C[C@H](Oc2cccc(Oc3ccc(F)cc3)c2)C1 |  | 18.5 µM (active) |
